Measured values as given in PubChem BioAssay AID1159580 (chemical genetic matrix, 2015).
Screen size: about 5,500 compounds; about 2,000 (36%) were called active. Another 18% or so got no clear call; they are omitted. Rule as the data show it: active = normalized growth mostly below about 0.91 (no sharp cut-off); inconclusive = no clear call, values can overlap the other calls; inactive = mostly above about 0.92. The list shows a part of the results.

Experiment: chemical genetic growth profiling, strain panel (AID 1159580);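 also: tested at 20 µM; growth read once vehicle control cultures reached saturation at 30 °C; 1 = growth at the plate median or of vehicle wells; lower values mean less growth of the strain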
Conditions: growth OD

Measured: normalized growth

COc1cc(C(=O)O)c(O)c2c1OCO2
inactive: S. cerevisiae deletion strains, locus YAL013W, strain DEP1, hits give low values 1.01 | S. cerevisiae deletion strains, locus YBR021W, strain FUR4, hits give low values 0.999 | S. cerevisiae deletion strains, locus YBR229C, strain ROT2, hits give low values 0.999 | S. cerevisiae deletion strains, locus YCL029C, strain bik1, hits give low values 0.995 | S. cerevisiae deletion strains, locus YDL035C, strain GPR1, hits give low values 1.02 | S. cerevisiae deletion strains, locus YDL074C, strain BRE1, hits give low values 1.05 | S. cerevisiae deletion strains, locus YDL101C, strain DUN1, hits give low values 1.01 | S. cerevisiae deletion strains, locus YDL134C, strain PPH21, hits give low values 1.01 | S. cerevisiae deletion strains, locus YDL185W, strain tfp1, hits give low values 1 | S. cerevisiae deletion strains, locus YDL192W, strain arf1, hits give low values 1 | S. cerevisiae deletion strains, locus YDR101C, strain arx1, hits give low values 0.989 | S. cerevisiae deletion strains, locus YDR150W, strain NUM1, hits give low values 1.01 | S. cerevisiae deletion strains, locus YDR162C, strain NBP2, hits give low values 1.02 | S. cerevisiae deletion strains, locus YDR318W, strain mcm21, hits give low values 1 | S. cerevisiae deletion strains, locus YDR388W, hits give low values 1 | S. cerevisiae deletion strains, locus YDR502C, strain sam2, hits give low values 0.999 | S. cerevisiae deletion strains, locus YEL061C, strain CIN8, hits give low values 1 | S. cerevisiae deletion strains, locus YER110C, hits give low values 1 | S. cerevisiae deletion strains, locus YER155C, strain BEM2, hits give low values 1 | S. cerevisiae deletion strains, locus YER167W, strain BCK2, hits give low values 1.01 | S. cerevisiae deletion strains, locus YGL078C, strain dbp3, hits give low values 1.01 | S. cerevisiae deletion strains, locus YGL086W, strain mad1, hits give low values 1 | S. cerevisiae deletion strains, locus YGL248W, strain PDE1, hits give low values 1.01 | S. cerevisiae deletion strains, locus YGR078C, strain PAC10, hits give low values 1.03 | S. cerevisiae deletion strains, locus YGR135W, strain pre9, hits give low values 0.996 | S. cerevisiae deletion strains, locus YGR229C, strain SMI1, hits give low values 1.02 | S. cerevisiae deletion strains, locus YGR252W, strain gcn5, hits give low values 1.02 | S. cerevisiae deletion strains, locus YHR030C, strain SLT2, hits give low values 1.01 | S. cerevisiae deletion strains, locus YHR079C, strain IRE1 (second series), hits give low values 1 | S. cerevisiae deletion strains, locus YHR094C, strain hxt1, hits give low values 1 | S. cerevisiae deletion strains, locus YHR129C, strain ARP1, hits give low values 1.01 | S. cerevisiae deletion strains, locus YHR200W, strain rpn10, hits give low values 1.01 | S. cerevisiae deletion strains, locus YIL066C, strain RNR3, hits give low values 1.02 | S. cerevisiae deletion strains, locus YIL073C, strain SPO22, hits give low values 1.02 | S. cerevisiae deletion strains, locus YIL125W, strain kgd1, hits give low values 1 | S. cerevisiae deletion strains, locus YIR030C, strain dcg1, hits give low values 1 | S. cerevisiae deletion strains, locus YJL095W, strain BCK1, hits give low values 1.01 | S. cerevisiae deletion strains, locus YJL134W, strain LCB3, hits give low values 1 | S. cerevisiae deletion strains, locus YJL168C, strain set2, hits give low values 1 | S. cerevisiae deletion strains, locus YJL187C, strain SWE1 (second series), hits give low values 1.01 | S. cerevisiae deletion strains, locus YJR043C, strain POL32, hits give low values 1.02 | S. cerevisiae deletion strains, locus YJR075W, strain HOC1, hits give low values 1 | S. cerevisiae deletion strains, locus YKL009W, strain mrt4, hits give low values 1.01 | S. cerevisiae deletion strains, locus YKL068W, hits give low values 1.01 | S. cerevisiae deletion strains, locus YKL085W, strain MDH1 (second series), hits give low values 1 | S. cerevisiae deletion strains, locus YKL085W, strain MDH1, hits give low values 1 | S. cerevisiae deletion strains, locus YKL190W, strain CNB1, hits give low values 1.01 | S. cerevisiae deletion strains, locus YKR001C, strain vps1, hits give low values 1.01 | S. cerevisiae deletion strains, locus YLR039C, strain RIC1, hits give low values 1.04 | S. cerevisiae deletion strains, locus YLR058C, strain SHM2, hits give low values 1.01 | S. cerevisiae deletion strains, locus YLR102C, strain apc9, hits give low values 1 | S. cerevisiae deletion strains, locus YLR262C, strain YPT6, hits give low values 1.03 | S. cerevisiae deletion strains, locus YLR268W, strain sec22, hits give low values 1 | S. cerevisiae deletion strains, locus YLR330W, strain CHS5, hits give low values 1.01 | S. cerevisiae deletion strains, locus YLR342W, strain FKS1 (second series), hits give low values 1.01 | S. cerevisiae deletion strains, locus YLR371W, strain rom2, hits give low values 1.02 | S. cerevisiae deletion strains, locus YLR418C, strain cdc73, hits give low values 1 | S. cerevisiae deletion strains, locus YML016C, strain PPZ1, hits give low values 1.01 | S. cerevisiae deletion strains, locus YML032C, strain rad52, hits give low values 1.02 | S. cerevisiae deletion strains, locus YML124C, strain tub3, hits give low values 0.998 | S. cerevisiae deletion strains, locus YMR078C, strain ctf18, hits give low values 1 | S. cerevisiae deletion strains, locus YMR223W, strain ubp8, hits give low values 1.01 | S. cerevisiae deletion strains, locus YMR263W, strain SAP30, hits give low values 1.02 | S. cerevisiae deletion strains, locus YMR307W, strain GAS1, hits give low values 0.961 | S. cerevisiae deletion strains, locus YNL067W, strain RPL9B, hits give low values 1.01 | S. cerevisiae deletion strains, locus YNL128W, strain TEP1, hits give low values 1.02 | S. cerevisiae deletion strains, locus YNL153C, strain GIM3, hits give low values 1.02 | S. cerevisiae deletion strains, locus YNL233W, strain BNI4, hits give low values 1.01 | S. cerevisiae deletion strains, locus YNL250W, strain rad50, hits give low values 1.01 | S. cerevisiae deletion strains, locus YNL271C, strain bni1, hits give low values 1.01 | S. cerevisiae deletion strains, locus YNL298W, strain CLA4, hits give low values 1.01 | S. cerevisiae deletion strains, locus YNL307C, strain MCK1, hits give low values 1.01 | S. cerevisiae deletion strains, locus YNL322C, strain KRE1, hits give low values 1.01 | S. cerevisiae deletion strains, locus YNR052C, strain pop2, hits give low values 1.01 | S. cerevisiae deletion strains, locus YOL006C, strain TOP1, hits give low values 0.995 | S. cerevisiae deletion strains, locus YOL012C, strain htz1 1.11 | S. cerevisiae deletion strains, locus YOL147C, strain pex11, hits give low values 0.998 | S. cerevisiae deletion strains, locus YOR061W, strain CKA2, hits give low values 1.01 | S. cerevisiae deletion strains, locus YOR069W, strain VPS5, hits give low values 1.01 | S. cerevisiae deletion strains, locus YOR136W, strain idh2, hits give low values 1 | S. cerevisiae deletion strains, locus YOR144C, strain elg1, hits give low values 0.997 | S. cerevisiae deletion strains, locus YOR184W, strain ser1, hits give low values 1.01 | S. cerevisiae deletion strains, locus YOR316C, strain cot1, hits give low values 1.01 | S. cerevisiae deletion strains, locus YPL055C, strain LGE1, hits give low values 1.04 | S. cerevisiae deletion strains, locus YPL241C, strain CIN2, hits give low values 1.01 | S. cerevisiae deletion strains, locus YPR119W, strain clb2, hits give low values 0.997 | S. cerevisiae deletion strains, locus YPR141C, strain kar3, hits give low values 1.01 | S. cerevisiae deletion strains, locus YPR163C, strain tif3, hits give low values 1 | S. cerevisiae deletion strains, locus YPR167C, strain met16, hits give low values 1.01 | S. cerevisiae deletion strains, strain wtn01, hits give low values 0.982 | S. cerevisiae strains, strain wild type, hits give low values 1.02
